Results: PubChem BioAssay AID1347139 (National Center for Advancing Translational Sciences (NCATS), 2019)
Some of the results follow. Results filed as inconclusive are left out. Active and inactive are the calls of the source. Calls come from the whole dose curve; as a rule, active = well fitted inhibition curve with a large enough effect; inconclusive = small, poorly fitted or top-dose-only effect; inactive = no such curve, though single readings can be large or run the other way.

Test: qHTS of pediatric cancer cell lines to identify multiple opportunities for drug repurposing: Orthogonal 3D viability screen for TC32 cells
Conditions: TC32 3D spheroid viability, PI/Hoechst imaging, 72 h; series mostly up to 30.7 µM
Source text: Drug repurposing or repositioning has been offered as a strategy for drug development in oncology programs. This approach has special potential for childhood cancers and other rare or orphan diseases, where the expected return on new drug development has been a disincentive to pharmaceuticals. […] In this project we exploit the poly-pharmacology of drugs to discover new indications via phenotypic screening of a panel of 19 well-characterized cell lines derived from solid tumors seen in children and adolescents. The goal is to identify approved drugs with previously unrecognized anticancer properties that has the potential to reveal new mechanisms and biological processes involved in carcinogenesis or drug resistance. We employed a titration-based paradigm (quantitative high-throughput screening or qHTS), where all compounds were tested at multiple concentrations for their effect on cell viability. Concentration-response curves (CRCs) were derived directly from the primary screen, and both potency and efficacy values were used to identify compounds with robust bioactivity profiles. […] These two assays will be used to validate active compounds and assess the correlation of compound's potency in 2D vs 3D cultures on selected cell lines. Assay Submitter: Nathalia J. Martinez, National Center for Advancing Translational Sciences, National Institutes of Health, Rockville, MD, USA; email: natalia.martinez@nih.gov Shen, M et al. Quantitative high-throughput phenotypic screening of pediatric cancer cell lines identifies multiple opportunities for drug repurposing. Oncotarget 2017 Dec 19;9(4):4758-4772. PMID 29435139.
The cells were obtained from University of North Carolina (UNC), Pediatric Preclinical Testing Program (PPT), and Coriell Institute (CI). qHTS viability in 3D culture: Cells were assayed in phenol red-free growth media at a density of 1,000 cells/well, with the exception of Daoy, and SH-N-SH which were assayed at 1,500 cells/ well. Thirty muL of cells were dispensed into 384-well, ULA, round bottom plates (Corning) using a Multidrop dispenser. Plates were spun down at 1,000 rpm for 1 min and incubated at 37 degrees C, 5% CO2, under a humidified atmosphere for either 24 (Daoy) or 48 hours (all other cell lines) to allow spheroid formation. Ninety-two nanoliter of compounds and controls (neutral control DMSO or positive control bortezomib at final concentrations of 0.5 µM) were subsequently transferred via GNF Pintool. Plates were sealed using a breathable seal (Diversified Biotech, Dedham, MA) and incubated for 72 hours at 37 degrees C. Spheroid viability was first determined by high-content imaging using Hoechst 33342 and Propidium Iodide (PI, ThermoFisher Scientific), followed by addition of CellTiter-Glo 3D (Promega). Specifically, 3 µL/well of PBS containing a 1:500 dilution of both dyes was dispensed using Multidrop. Dyes were incubated for 1 hour before imaging using the Celigo Image Cytometer. Then, 20 µl of CellTiter-Glo 3D were added per well. Plates were incubated for 30 min at RT on a VWR microplate shaker (300 rpm) and analyzed for luminescence intensity using a ViewLux High-throughput CCD imager equipped with clear filters. Image analysis was done using the Celigo Tumorsphere 1+2+3 application software as previously described. […] The data were exported to Excel, and the average fluorescent intensities were used to calculate the ratio of PI over Hoechst, which was used to quantify viability. […]

| Compound | Potency |
| --- | --- |
| COC(=O)Nc1nc2ccc(Sc3ccccc3)cc2[nH]1 | 810 nM (active) |
| CC[C@]1(O)C[C@@H]2CN(CCc3c([nH]c4ccccc34)[C@@](C(=O)OC)(c3cc4c(cc3OC)N(C)[C@H]3[C@@](O)(C(=O)OC)[C@H](OC(C)=O)[C@]5(CC)C=CCN6CC[C@]43[C@@H]65)C2)C1 | 32.3 nM (active) |
| CC[C@H]1CN2CCc3cc(OC)c(OC)cc3[C@@H]2C[C@@H]1C[C@H]1NCCc2cc(OC)c(OC)cc21 | 323 nM (active) |
| CC(NCc1ccc2c(c1)nc(NC(=O)c1ccc(-c3cn[nH]c3)s1)n2CC(C)(C)O)C(C)(C)C (stereo not given) | 1620 nM (active) |
| C=C1C(=CC=C2CCC[C@]3(C)[C@@H]([C@H](C)C=C[C@H](C)C(C)C)CC[C@@H]23)C[C@@H](O)C[C@@H]1O | inactive |
